# Data as given in publication PMC7862700, “An all-to-all approach to the identification of sequence-specific readers for epigenetic DNA modifications on cytosine”.
# Tests used:
# Assay in all cases: DAPPL (digital affinity profiling via proximity ligation, sequencing); 10 mM Tris-HCl pH 7.5, 50 mM NaCl, 1 mM DTT, 4% glycerol, room temperature, 30 min; GST-TFs on glutathione beads, 16-mer random dsDNA library, 0.1% formaldehyde crosslink after washing; high values mean tight binding
# FEV = target: T1, FEV (Homo sapiens, UniProt Q99581 1-238); conditions: protein: recombinant; tags: N-terminal GST; dsDNA, one strand shown
# T1 sequence: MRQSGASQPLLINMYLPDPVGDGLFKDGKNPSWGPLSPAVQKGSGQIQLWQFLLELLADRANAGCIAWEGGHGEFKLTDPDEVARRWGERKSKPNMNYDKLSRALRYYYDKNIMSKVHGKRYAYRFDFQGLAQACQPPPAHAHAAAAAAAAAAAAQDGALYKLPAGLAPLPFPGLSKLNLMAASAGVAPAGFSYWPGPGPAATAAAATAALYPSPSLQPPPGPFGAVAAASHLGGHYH
# Outline: (§1)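 Human transcription factors fused to GST were expressed in yeast, captured on glutathione beads, given DNA barcodes and pooled with a GST-only negative control. Pools were incubated with 200 nmole of a 16-mer random double-stranded DNA library in Tris/NaCl/DTT/glycerol buffer at room temperature for 30 min. They were then washed, crosslinked with 0.1% formaldehyde, proximity-ligated (BsaI/T4 ligase, 1 h, 37 °C), PCR-amplified and sequenced on an Illumina NextSeq500. Binding signal is each 6-mer's read frequency for a factor divided by its frequency for the GST control.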
# ETV5 = ETV5 (Homo sapiens, UniProt P41161 1-510); conditions: protein: recombinant; tags: N-terminal GST; dsDNA, one strand shown
# ETV5, sequence (P41161 whole entry): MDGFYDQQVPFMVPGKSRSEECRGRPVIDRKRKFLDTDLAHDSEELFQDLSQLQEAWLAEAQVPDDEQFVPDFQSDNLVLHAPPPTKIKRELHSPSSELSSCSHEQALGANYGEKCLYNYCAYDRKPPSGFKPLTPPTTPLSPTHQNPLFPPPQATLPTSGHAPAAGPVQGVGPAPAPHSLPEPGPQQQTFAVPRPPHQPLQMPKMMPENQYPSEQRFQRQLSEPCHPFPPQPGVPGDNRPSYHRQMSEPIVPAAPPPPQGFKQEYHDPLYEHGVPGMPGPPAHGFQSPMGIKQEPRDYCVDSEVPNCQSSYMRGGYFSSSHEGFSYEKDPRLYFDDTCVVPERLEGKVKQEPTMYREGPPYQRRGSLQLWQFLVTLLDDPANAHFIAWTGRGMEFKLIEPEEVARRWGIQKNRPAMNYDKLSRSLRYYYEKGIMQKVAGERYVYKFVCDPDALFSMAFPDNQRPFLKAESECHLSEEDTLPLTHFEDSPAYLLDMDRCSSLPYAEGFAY
# Outline: as §1
# HSF1 = HSF1 (Homo sapiens, UniProt Q00613 1-529); conditions: protein: recombinant; tags: N-terminal GST; chain copies: 3; dsDNA, one strand shown
# HSF1, sequence (Q00613 whole entry): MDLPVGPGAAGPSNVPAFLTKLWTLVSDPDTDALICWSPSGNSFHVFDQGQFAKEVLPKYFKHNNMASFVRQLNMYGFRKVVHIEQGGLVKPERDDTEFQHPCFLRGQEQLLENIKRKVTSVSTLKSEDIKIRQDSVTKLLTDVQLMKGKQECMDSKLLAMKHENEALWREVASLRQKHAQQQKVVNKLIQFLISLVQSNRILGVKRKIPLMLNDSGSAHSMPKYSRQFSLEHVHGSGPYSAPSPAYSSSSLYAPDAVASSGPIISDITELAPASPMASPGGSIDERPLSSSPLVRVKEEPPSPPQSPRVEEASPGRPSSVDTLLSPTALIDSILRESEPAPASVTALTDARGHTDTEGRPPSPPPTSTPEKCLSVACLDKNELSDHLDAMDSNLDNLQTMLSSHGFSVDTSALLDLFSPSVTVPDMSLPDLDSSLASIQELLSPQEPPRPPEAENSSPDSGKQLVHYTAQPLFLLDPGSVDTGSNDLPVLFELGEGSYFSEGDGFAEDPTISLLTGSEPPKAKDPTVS
# Outline: as §1
# SPIC = target: T2, SPIC (Homo sapiens, UniProt Q8N5J4 1-248); conditions: protein: recombinant; tags: N-terminal GST; dsDNA, one strand shown
# T2 sequence: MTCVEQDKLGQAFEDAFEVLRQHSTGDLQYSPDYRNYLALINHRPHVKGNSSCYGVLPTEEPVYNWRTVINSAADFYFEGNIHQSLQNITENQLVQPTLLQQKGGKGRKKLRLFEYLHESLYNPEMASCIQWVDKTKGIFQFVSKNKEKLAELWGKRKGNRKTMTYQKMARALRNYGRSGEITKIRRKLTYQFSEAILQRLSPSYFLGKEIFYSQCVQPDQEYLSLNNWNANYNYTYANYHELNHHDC
# Outline: as §1
# ELF4 = ELF4 (Homo sapiens, UniProt Q99607 1-663); conditions: protein: recombinant; tags: N-terminal GST; dsDNA, one strand shown
# ELF4, sequence (Q99607 whole entry): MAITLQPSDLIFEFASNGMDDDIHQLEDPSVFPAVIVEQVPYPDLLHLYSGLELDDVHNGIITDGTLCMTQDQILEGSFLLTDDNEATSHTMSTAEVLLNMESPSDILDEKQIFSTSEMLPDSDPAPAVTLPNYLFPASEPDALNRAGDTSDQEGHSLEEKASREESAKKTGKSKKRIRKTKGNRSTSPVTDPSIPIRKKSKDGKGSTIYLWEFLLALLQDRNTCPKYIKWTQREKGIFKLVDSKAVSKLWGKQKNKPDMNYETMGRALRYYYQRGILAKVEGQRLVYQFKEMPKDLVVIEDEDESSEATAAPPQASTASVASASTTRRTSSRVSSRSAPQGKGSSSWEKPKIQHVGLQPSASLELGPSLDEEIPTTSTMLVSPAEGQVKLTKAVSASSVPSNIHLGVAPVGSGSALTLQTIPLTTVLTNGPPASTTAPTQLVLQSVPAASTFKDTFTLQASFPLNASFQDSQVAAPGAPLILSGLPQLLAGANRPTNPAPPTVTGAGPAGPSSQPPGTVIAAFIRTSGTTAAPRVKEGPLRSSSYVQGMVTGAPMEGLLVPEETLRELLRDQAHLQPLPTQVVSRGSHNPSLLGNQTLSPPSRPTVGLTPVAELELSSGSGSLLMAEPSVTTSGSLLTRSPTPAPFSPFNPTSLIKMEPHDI
# Outline: as §1
# ELK4 = target: T3, ELK4 (Homo sapiens, UniProt P28324-2 1-405); conditions: protein: recombinant; tags: N-terminal GST; dsDNA, one strand shown
# T3 sequence: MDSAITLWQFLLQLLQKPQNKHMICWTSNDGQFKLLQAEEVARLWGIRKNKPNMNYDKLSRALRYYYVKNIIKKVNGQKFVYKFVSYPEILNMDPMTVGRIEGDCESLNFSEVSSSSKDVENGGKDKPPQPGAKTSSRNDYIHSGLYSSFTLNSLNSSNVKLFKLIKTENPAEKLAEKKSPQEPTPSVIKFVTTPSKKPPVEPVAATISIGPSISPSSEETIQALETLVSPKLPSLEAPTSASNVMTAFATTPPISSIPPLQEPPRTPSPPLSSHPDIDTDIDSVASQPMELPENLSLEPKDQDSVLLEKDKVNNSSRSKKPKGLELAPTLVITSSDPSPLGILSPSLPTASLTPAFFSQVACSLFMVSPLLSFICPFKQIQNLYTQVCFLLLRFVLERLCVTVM
# Outline: as §1
# ETV2 = target: T4, ETV2 (Homo sapiens, UniProt O00321 1-342); conditions: protein: recombinant; tags: N-terminal GST; dsDNA, one strand shown
# T4 sequence: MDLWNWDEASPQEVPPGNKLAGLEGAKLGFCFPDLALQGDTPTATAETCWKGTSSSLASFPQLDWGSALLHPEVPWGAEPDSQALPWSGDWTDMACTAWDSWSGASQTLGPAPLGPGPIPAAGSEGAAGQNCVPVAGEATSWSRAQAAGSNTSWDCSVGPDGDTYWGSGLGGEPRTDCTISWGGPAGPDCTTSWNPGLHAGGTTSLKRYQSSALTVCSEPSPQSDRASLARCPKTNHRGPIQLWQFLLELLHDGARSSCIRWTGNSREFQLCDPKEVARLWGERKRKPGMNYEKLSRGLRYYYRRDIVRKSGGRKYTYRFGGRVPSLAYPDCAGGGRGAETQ
# Outline: as §1
# ELF3 = target: T5, ELF3 (Homo sapiens, UniProt P78545 1-371); conditions: protein: recombinant; tags: N-terminal GST; dsDNA, one strand shown
# T5 sequence: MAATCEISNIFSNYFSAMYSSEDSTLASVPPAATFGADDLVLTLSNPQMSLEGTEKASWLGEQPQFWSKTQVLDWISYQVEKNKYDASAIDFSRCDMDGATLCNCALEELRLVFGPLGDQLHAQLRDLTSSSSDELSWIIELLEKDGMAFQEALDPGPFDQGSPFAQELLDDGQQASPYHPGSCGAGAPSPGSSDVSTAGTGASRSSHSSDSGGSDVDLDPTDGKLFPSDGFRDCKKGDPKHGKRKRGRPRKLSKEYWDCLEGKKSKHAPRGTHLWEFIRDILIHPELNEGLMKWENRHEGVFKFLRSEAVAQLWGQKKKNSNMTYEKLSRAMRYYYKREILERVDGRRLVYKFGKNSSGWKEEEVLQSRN
# Outline: as §1
# CRX = CRX (Homo sapiens, UniProt O43186 1-299); conditions: protein: recombinant; tags: N-terminal GST; dsDNA, one strand shown
# CRX, sequence (O43186 whole entry): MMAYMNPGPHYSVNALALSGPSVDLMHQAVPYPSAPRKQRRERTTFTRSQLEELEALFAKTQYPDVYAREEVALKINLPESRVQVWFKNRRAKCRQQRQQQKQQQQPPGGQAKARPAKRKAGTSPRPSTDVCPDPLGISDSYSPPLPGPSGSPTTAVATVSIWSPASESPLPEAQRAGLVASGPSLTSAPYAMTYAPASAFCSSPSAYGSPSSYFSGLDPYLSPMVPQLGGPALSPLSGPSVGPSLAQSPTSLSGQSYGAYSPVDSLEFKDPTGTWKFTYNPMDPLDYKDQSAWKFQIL
# Outline: as §1
# ETV1 = ETV1 (Homo sapiens, UniProt P50549 1-477); conditions: protein: recombinant; tags: N-terminal GST; dsDNA, one strand shown
# ETV1, sequence (P50549 whole entry): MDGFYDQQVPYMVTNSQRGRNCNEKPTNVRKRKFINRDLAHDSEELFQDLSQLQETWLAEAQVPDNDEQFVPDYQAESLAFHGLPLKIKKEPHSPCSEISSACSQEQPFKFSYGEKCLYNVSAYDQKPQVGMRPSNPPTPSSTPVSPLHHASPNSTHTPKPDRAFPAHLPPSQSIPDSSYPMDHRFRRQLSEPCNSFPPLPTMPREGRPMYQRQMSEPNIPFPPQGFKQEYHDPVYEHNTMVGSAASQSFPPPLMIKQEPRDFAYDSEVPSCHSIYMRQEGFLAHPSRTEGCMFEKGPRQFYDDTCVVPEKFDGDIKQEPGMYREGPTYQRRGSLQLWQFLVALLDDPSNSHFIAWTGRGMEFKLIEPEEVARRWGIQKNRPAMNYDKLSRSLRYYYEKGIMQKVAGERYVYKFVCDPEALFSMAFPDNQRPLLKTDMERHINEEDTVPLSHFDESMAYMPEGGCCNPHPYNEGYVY
# Outline: as §1
# ERF = target: T6, ERF (Homo sapiens, UniProt P50548 1-548); conditions: protein: recombinant; tags: N-terminal GST; dsDNA, one strand shown
# T6 sequence: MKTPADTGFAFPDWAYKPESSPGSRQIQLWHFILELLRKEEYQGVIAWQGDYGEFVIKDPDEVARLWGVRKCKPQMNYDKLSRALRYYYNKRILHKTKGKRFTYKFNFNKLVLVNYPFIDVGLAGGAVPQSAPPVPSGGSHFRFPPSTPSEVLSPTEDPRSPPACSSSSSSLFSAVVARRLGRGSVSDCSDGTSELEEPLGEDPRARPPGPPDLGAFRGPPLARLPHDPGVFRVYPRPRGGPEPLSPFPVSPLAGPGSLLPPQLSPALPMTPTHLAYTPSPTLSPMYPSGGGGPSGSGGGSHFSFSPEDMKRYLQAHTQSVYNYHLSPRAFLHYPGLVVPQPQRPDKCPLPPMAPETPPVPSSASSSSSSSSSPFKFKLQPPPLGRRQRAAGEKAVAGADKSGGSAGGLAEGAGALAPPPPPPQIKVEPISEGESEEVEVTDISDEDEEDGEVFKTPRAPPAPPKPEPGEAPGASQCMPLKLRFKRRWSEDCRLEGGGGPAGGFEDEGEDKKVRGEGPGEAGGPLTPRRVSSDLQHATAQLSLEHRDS
# Outline: as §1
# ETV3L = target: T7, ETV3L (Homo sapiens, UniProt Q6ZN32 1-361); conditions: protein: recombinant; tags: N-terminal GST; dsDNA, one strand shown
# T7 sequence: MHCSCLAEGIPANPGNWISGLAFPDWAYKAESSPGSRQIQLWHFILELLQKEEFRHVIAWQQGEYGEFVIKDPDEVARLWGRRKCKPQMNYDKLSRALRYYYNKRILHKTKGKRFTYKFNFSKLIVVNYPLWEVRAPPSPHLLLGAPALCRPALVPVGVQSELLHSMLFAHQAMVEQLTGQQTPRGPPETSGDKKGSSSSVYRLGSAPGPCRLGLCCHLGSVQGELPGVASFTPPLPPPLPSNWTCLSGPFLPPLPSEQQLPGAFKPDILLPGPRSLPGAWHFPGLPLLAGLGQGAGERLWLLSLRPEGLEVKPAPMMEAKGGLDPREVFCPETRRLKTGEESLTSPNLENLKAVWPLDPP
# Outline: as §1
# ETS2 = target: T8, ETS2 (Homo sapiens, UniProt P15036 1-469); conditions: protein: recombinant; tags: N-terminal GST; dsDNA, one strand shown
# T8 sequence: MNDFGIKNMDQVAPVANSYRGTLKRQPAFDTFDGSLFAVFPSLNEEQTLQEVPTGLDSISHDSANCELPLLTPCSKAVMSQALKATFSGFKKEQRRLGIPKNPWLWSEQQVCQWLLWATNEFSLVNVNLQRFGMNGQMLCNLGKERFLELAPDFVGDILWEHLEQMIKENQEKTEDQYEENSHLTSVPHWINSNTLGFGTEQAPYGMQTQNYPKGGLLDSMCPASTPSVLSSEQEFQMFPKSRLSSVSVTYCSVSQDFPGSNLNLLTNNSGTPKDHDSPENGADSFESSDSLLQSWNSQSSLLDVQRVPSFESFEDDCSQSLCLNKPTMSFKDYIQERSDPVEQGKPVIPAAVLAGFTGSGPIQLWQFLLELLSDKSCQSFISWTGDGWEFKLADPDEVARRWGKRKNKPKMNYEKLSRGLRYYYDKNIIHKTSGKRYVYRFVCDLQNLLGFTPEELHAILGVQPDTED
# Outline: as §1
# SPDEF = target: T9, SPDEF (Homo sapiens, UniProt O95238 1-335); conditions: protein: recombinant; tags: N-terminal GST; dsDNA, one strand shown
# T9 sequence: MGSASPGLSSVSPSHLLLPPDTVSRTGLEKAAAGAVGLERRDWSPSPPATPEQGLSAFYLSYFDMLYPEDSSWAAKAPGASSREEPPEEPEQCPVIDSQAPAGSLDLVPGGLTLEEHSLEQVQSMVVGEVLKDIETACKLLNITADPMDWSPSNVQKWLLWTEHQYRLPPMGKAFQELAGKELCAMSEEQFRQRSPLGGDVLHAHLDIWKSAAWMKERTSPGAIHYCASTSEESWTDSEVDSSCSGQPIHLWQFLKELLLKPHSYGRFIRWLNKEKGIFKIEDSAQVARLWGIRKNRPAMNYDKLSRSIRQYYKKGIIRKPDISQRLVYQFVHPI
# Outline: as §1
# ETV7 = target: T10, ETV7 (Homo sapiens, UniProt Q9Y603 1-341); conditions: protein: recombinant; tags: N-terminal GST; dsDNA, one strand shown
# T10 sequence: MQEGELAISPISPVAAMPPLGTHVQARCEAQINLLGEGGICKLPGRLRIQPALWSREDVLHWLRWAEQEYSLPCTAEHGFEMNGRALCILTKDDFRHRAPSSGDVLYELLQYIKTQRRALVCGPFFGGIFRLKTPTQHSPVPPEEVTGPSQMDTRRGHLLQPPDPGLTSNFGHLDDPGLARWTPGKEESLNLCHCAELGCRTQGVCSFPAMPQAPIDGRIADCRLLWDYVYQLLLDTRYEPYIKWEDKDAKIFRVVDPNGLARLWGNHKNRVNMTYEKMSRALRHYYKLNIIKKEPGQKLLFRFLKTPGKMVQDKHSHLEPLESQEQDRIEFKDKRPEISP
# Outline: as §1
# ELF5 = target: T11, ELF5 (Homo sapiens, UniProt Q9UKW6-2 1-255); conditions: protein: recombinant; tags: N-terminal GST; dsDNA, one strand shown
# T11 sequence: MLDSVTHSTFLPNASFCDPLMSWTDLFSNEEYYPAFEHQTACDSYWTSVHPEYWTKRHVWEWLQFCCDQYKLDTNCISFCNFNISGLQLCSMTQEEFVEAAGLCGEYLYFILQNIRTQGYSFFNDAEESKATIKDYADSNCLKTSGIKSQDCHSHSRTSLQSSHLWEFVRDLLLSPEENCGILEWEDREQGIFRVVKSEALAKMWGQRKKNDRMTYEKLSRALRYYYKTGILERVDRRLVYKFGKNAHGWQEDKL
# Outline: as §1
# ETV3 = target: T12, ETV3 (Homo sapiens, UniProt P41162-2 1-143); conditions: protein: recombinant; tags: N-terminal GST; dsDNA, one strand shown
# T12 sequence: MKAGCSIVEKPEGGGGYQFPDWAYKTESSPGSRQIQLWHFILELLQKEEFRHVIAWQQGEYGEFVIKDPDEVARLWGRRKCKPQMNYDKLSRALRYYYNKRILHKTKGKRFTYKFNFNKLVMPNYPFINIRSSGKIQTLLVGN
# Outline: as §1
# ETV6 = ETV6 (Homo sapiens, UniProt P41212 1-452); conditions: protein: recombinant; tags: N-terminal GST; dsDNA, one strand shown
# ETV6, sequence (P41212 whole entry): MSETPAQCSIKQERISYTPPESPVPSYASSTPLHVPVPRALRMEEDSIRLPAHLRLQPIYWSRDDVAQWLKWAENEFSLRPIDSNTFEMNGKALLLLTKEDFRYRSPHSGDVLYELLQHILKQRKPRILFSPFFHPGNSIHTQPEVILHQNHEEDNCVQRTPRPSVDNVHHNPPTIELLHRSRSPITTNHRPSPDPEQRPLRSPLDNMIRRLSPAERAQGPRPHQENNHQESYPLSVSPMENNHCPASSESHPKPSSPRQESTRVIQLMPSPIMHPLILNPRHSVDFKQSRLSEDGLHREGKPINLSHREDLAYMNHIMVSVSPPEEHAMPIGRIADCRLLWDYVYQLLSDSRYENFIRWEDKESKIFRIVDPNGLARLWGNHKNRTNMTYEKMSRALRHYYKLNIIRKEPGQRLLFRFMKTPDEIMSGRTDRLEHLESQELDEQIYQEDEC
# Outline: as §1
sequence,measurement,setting,value
GCCTTG,binding signal,FEV,"1.13 fold enrichment (6-mer frequency, TF over GST control)"
same,binding signal,ETV5,"1.34 fold enrichment (6-mer frequency, TF over GST control)"
same,binding signal,HSF1,"1.06 fold enrichment (6-mer frequency, TF over GST control)"
same,binding signal,SPIC,"1.31 fold enrichment (6-mer frequency, TF over GST control)"
same,binding signal,ELF4,"1.21 fold enrichment (6-mer frequency, TF over GST control)"
same,binding signal,ELK4,"1.17 fold enrichment (6-mer frequency, TF over GST control)"
same,binding signal,ETV2,"1.09 fold enrichment (6-mer frequency, TF over GST control)"
same,binding signal,ELF3,"1.23 fold enrichment (6-mer frequency, TF over GST control)"
same,binding signal,CRX,"1.05 fold enrichment (6-mer frequency, TF over GST control)"
same,binding signal,ETV1,"1.18 fold enrichment (6-mer frequency, TF over GST control)"
same,binding signal,ERF,"1.16 fold enrichment (6-mer frequency, TF over GST control)"
same,binding signal,ETV3L,"1.34 fold enrichment (6-mer frequency, TF over GST control)"
same,binding signal,ETS2,"1.25 fold enrichment (6-mer frequency, TF over GST control)"
same,binding signal,SPDEF,"1.13 fold enrichment (6-mer frequency, TF over GST control)"
same,binding signal,ETV7,"1.3 fold enrichment (6-mer frequency, TF over GST control)"
same,binding signal,ELF5,"1.17 fold enrichment (6-mer frequency, TF over GST control)"
same,binding signal,ETV3,"1.14 fold enrichment (6-mer frequency, TF over GST control)"
same,binding signal,ETV6,"1.16 fold enrichment (6-mer frequency, TF over GST control)"
